# Bioassay records deposited in PubChem BioAssay by National Center for Advancing Translational Sciences (NCATS).
# Pf growth 48h – Primary qHTS for delayed death inhibitors of the malarial parasite plastid, 48 hour incubation | P. falciparum luciferase growth in erythrocytes, 48 h | Potency, µM (top dose mostly 28.7 µM), for inactives: at the top dose activity change, negative = inhibition, usual class: inhibitors | 5.9% of 310,000 active | AID 504832, 2011; note: potency is the fitted concentration of half-maximal effect; % is set by controls: 0 for no effect and ±100 for the full control effect
#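 Growth was read as firefly luciferase luminescence after a 48 h, 37 C, 5% CO2 exposure of compounds to reporter-bearing P. falciparum cultures (0.1% parasitemia, 2% hematocrit final) in Albumax-supplemented RPMI 1640.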
# Shiga toxin inh – A qHTS for Small Molecule Inhibitors of Shiga Toxin; Vero cells, Shiga toxin protein synthesis inhibition reporter; inhibition, % at 38.7 µM; 9.2% of 290,000 active; AID 2315, 2010; in the data active = inhibition mostly above about 28%, no sharp cut-off; inactive = mostly below about 43%; note: 0% is about no effect
# Sm TGR block – qHTS Assay for the Inhibitors of Schistosoma Mansoni Peroxiredoxins | Schistosoma mansoni thioredoxin glutathione reductase (TGR), Q962Y6 | purified TGR, DTNB reduction, TNB absorbance 405 nm | Potency, µM (titrated, usually from 114 µM), for inactives: top-dose activity change, negative = inhibition, actives largely listed as inhibitors | 3% of 360,000 active | AID 485364, 2010; note: potency is the fitted concentration of half-maximal effect; % is set by controls: 0 for no effect and ±100 for the full control effect; nearly all actives have a fitted effect of over 60% in size
#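 First, TGR (20 nM dispensed) and NADPH were mixed with compound. Second, a 15 min room-temperature incubation followed. Third, further NADPH and then DTNB were added to start the reaction. Finally, TNB absorbance was monitored kinetically.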
# Pf growth 96h – Primary qHTS for delayed death inhibitors of the malarial parasite plastid, 96 hour incubation | P. falciparum luciferase reporter growth, 96 h | Potency, µM (doses to about 28.7 µM), for the others: at the top dose activity change, negative = inhibition, hits mostly inhibitors | 6.9% of 320,000 active; note: potency is the fitted concentration of half-maximal effect; % is set by controls: 0 for no effect and ±100 for the full control effect
#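 Luminescence readout: decreased luciferase signal marks inhibited growth of reporter-expressing P. falciparum in infected red cells (2% hematocrit, 0.05% parasitemia final), exposed to compound two generations (96 h, 37 C, 5% CO2).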
# NS1 function inh – qHTS Assay for Inhibitors of Influenza NS1 Protein Function; Potency, µM (series often up to 46.1 µM), inactives show at the top dose activity, positive = more growth; 0.4% of 270,000 active; calls by dose curve; note: potency is the fitted concentration of half-maximal effect; actives are rising curves; nearly all actives have a fitted effect of over 50% in size
#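 A cell-based growth assay was used: compounds that relieve NS1-induced slow growth of budding yeast raise OD600. Assay medium was yeast nitrogen base with ammonium sulphate and -URA supplement, pH 6.0, with 2% galactose.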
# CHX counter – Cycloheximide Counterscreen for Small Molecule Inhibitors of Shiga Toxin. max response, %. 12% of 300,000 active. cell reporter, cycloheximide protein synthesis inhibition counterscreen. AID 2314, 2010; in the data active = max response mostly above about 13%, no sharp cut-off; inactive = mostly below about 14%; note: read at 38.3 µM for the half of the compounds with a filed dose; 0% is about no effect
# * hit, by the source's call; i = inactive; ? = inconclusive; · = no result shown; [ ] = another dose, or the depositor's remark. Only some compounds are listed: those with a hit (about 21% of all), similar ones and a draw of the others. Unless noted, calls come from the whole dose curve; as a rule, active = well fitted curve in the direction sought with a large enough effect; inconclusive = small, poorly fitted or top-dose-only effect, or another doubt; inactive = no such curve, though single readings can be large; an effect the other way counts as inactive or inconclusive.
SMILES,Pf growth 48h,Shiga toxin inh,Sm TGR block,Pf growth 96h,NS1 function inh,CHX counter
Cc1nc2cc(NC(=O)NCc3ccc4c(c3)OCO4)ccc2o1,-10%,2,2%,·,4%,-1
CCC(C)(C)n1nnnc1C(c1ccc(C)cc1)N(Cc1ccco1)Cc1cccs1 (stereo not drawn),4.7µM*,20,-6%,·,11%,9
CC(=O)c1cccc(NC(=O)C(Sc2ncnc3ccccc23)c2ccccc2)c1 (stereo not drawn),12µM*,9,2%,4.7µM*,?,8.0*
CN(C)CCCCOc1ccc(Br)cc1Cl,?,28,·,2%,2%,14*
Cc1c(C)c2c(c(C)c1OC(=O)CCC(=O)O)CC[C@@](C)(CCC[C@H](C)CCC[C@H](C)CCCC(C)C)O2,?,·,·,12µM*,·,·
O=C(Cn1nc(-c2ccccc2)nc(Cc2ccccc2)c1=O)Nc1ccccc1,·,·,-3%,·,·,·
O=C(NCCCN=C1NS(=O)(=O)c2ccccc21)c1ccc(F)cc1,10%,-10,0%,-2%,2%,-2
CCOC(=O)C1CCN(C(=O)c2cc3ccc(OC)cc3[nH]2)CC1,140%,48,-2%,285%,-8%,27*
CC(=O)OC[C@H]1O[C@@H](O/N=C/C[C@@H]2C=C[C@H](OC(C)=O)[C@@H](COC(C)=O)O2)[C@H](OC(C)=O)[C@@H](OC(C)=O)[C@@H]1OC(C)=O,32%,6,?,?,-32%,7
COc1cccc(NC(=O)COC(=O)c2c(F)cccc2Cl)c1,135%,95*,-1%,224%,-3%,37*
C=CCNc1nc(NCC)nc(N2CCOCC2)n1,7%,-19,1%,?,-1%,3
CC1Oc2ccccc2N(CC(=O)c2ccc(F)cc2)C1=O (stereo not drawn),6%,18,-5%,45%,·,23
CC(C(=O)OCC(=O)c1ccc(Br)cc1)N1C(=O)C2C3CCC(C3)C2C1=O (stereo not drawn),24%,-7,-14%,12µM*,-5%,-2
Cc1ccc(S(=O)(=O)N2CCCc3cc(NS(=O)(=O)c4ccccc4)ccc32)cc1,·,·,10%,·,·,·
COc1ccc(-c2nn(-c3ccccc3)cc2C(=O)NCC(c2cccs2)N2CCOCC2)cc1 (stereo not drawn),13µM*,·,8%,?,·,·
COc1ccc(/C=C/C(=O)N(C)C2CCS(=O)(=O)C2)cc1 (stereo not drawn),4%,·,1%,2%,·,·
COc1ccc(Cl)cc1NC(=O)CSc1nc(-c2ccco2)cc(C(F)(F)F)n1,·,·,1%,·,·,·
C[C@H]1[C@H](C)CC[C@]2(C=O)CC[C@]3(C)C(=CC[C@@H]4[C@@]5(C)C[C@@H](O)[C@H](O)[C@@](C)(CO)[C@@H]5CC[C@]43C)[C@H]12,·,11,·,·,·,-7
Cc1cccc(Oc2nc3c(c(=O)n(C)c(=O)n3C)n2Cc2ccccc2)c1C,·,·,6%,·,·,·
N#Cc1c(-c2ccc(F)cc2)nc2n(c1=O)CCS2,·,-14,6%,-18%,0%,-4
COCCCN1CN(Cc2ccccc2)CNC1=S,15%,-11,-6%,i,3%,0
C/C(=N\N1C(=O)c2ccccc2NC1c1ccccc1)c1ccccc1O (stereo not drawn),-50%,67*,·,45%,-1%,23*
Cc1ccc(-c2[nH]c3ccccc3c2SCCNC(=O)c2ccc(S(=O)(=O)N3CCOCC3)cc2)cc1,?,-11,8%,8.3µM*,-12%,2
CN1CCN(Cc2cc(COCc3ccccc3)c3cccnc3c2O)CC1,2.1µM*,11,25µM*,2.3µM*,-100%,17*
CSCc1nnc(NC(=O)c2ccc(S(=O)(=O)N(C)C)cc2)o1,?,-11,-1%,-8%,·,-9
SMILES,Pf growth 48h,Shiga toxin inh,Sm TGR block,Pf growth 96h,NS1 function inh,CHX counter
Cc1ccc(NC(=O)CNCc2ccc(Cl)cc2Cl)cc1S(=O)(=O)N(C)C,-6%,11,-3%,-21%,2%,4
CC(Nc1[nH]c(=O)n(C)c(=O)c1N=O)c1ccccc1 (stereo not drawn),0%,4,3%,1%,·,-6
O=C(Cn1c(NCCCCl)nc2ccccc21)c1ccccc1,?,·,-24%,?,·,·
Cc1cc(-c2nnc(CCC(=O)NCc3cc(F)cc(C(F)(F)F)c3)o2)no1,-10%,32,-3%,-23%,11%,25*
CC(=O)Nc1ccc(C(=O)COC(=O)C2CC2)c(F)c1,-1%,·,-11%,29%,·,·
Clc1ncnc2scc(-c3ccccc3)c12,?,-14,1%,?,6%,-2
Nc1ccc2nc(SCc3cccc(F)c3)sc2c1,303%,152*,7%,2%,·,42*
CCCN(Cc1nc(-c2ccc(Cl)cc2)no1)CC1CCCO1 (stereo not drawn),-14%,-7,-28%,10%,-2%,-2
Nc1ccc2oc(CCc3ccccc3)nc2c1,73%,167*,-13%,44%,?,48*
CCOC(=O)c1ccc(NC(=O)N2CCCCCC2)cc1,214%,123*,2%,-4%,-13%,76*
Cc1cccc(OCc2nc(C#N)c(N3CC(C)CC(C)C3)o2)c1 (stereo not drawn),·,-3,-5%,13µM*,-12%,-5
CCOC(=O)[C@H]1[C@H]2COc3ccc(Cl)cc3[C@@H]2N2C(=O)c3cc(OC)ccc3NC(=O)[C@@]12C,?,·,-8%,?,·,·
COc1ccc(NC(=O)CN2C(=O)c3ccccc3S2(=O)=O)cc1S(=O)(=O)N1CCOCC1,0%,·,-25%,4%,·,·
CCc1ccc(NC(=O)C/C(C)=N/NC(=O)COc2ccccc2C)cc1,19%,35,-15%,1%,0%,-2
CCOc1cc(Cl)c(NC(C)=O)cc1OCC,-1%,7,-11%,14%,14%,-3
COc1ccc(-c2nn(CCC(=O)O)cc2CCC(=O)O)cc1,12%,-9,1%,20%,0%,-5
O=C(COc1ccc(Br)cc1)c1ccc2c(c1)CCCC2,33%,-5,45%,8.3µM*,8%,-3
Cn1nc(C(=O)Nc2cc(Cl)ccc2N2CCCC2)c2ccccc2c1=O,12µM*,·,9%,13µM*,·,·
S=C1NCN(C2CCCCC2)CN1CCc1ccccc1,4.7µM*,-5,0%,1.9µM*,0%,-1
CCOC(=O)Cn1nnnc1CN(CCc1ccccc1)Cc1cc2cc(CC)ccc2[nH]c1=O,·,-7,-12%,?,1%,-5
